The full ranking holds about 33,000 sequences; the median of “E-score (-0.5 to 0.5)” is about -0.035, and the highest 2% start at about 0.34. The list comes from a sample in which the highest values are over-represented; it also holds similar and randomly drawn sequences.
target: T1, Mot3 (UniProt P54785); test: PBM E-score (8-mer binding enrichment) (E-score (-0.5 to 0.5)); higher = stronger / more preferred TF binding; conditions: protein concentration: 200 nM; construct: GST-full length
T1 sequence: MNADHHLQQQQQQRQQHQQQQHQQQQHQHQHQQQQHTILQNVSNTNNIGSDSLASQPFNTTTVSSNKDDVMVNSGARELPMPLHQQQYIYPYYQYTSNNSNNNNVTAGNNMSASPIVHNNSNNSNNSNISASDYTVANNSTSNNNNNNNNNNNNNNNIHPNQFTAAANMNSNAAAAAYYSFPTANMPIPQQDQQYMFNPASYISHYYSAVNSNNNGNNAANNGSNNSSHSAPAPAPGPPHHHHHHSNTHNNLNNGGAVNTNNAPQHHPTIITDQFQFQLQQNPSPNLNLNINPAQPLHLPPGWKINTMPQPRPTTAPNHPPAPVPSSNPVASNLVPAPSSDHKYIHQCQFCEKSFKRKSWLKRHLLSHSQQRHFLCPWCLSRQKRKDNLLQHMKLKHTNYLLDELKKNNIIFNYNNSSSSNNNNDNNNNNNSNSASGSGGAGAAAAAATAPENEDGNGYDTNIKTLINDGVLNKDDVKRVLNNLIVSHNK
Method: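 Universal 'all 10-mer' protein binding microarrays (Agilent AMADID 015681) probed with GST-tagged S. cerevisiae TFs (full-length or DBD) made by in vitro transcription/translation (PURExpress), about 100-200 nM. Bound TF was detected with fluorescent anti-GST. Each ungapped 8-mer (which stands for itself and its reverse complement) is scored by the PBM enrichment score (E-score), a modified Wilcoxon-Mann-Whitney statistic from -0.5 to +0.5, computed with the Universal PBM Analysis Suite. Scale: above 0.35 generally sequence-specific binding.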

| Sequence | PBM E-score |
| --- | --- |
| ATCTTAGC | -0.0857 |
| AGGGACCA | -0.201 |
| TATACGAA | 0.0446 |
| TACACGTA | 0.362 |
| GAGGCTAA | -0.134 |
| CCGCTCCG | -0.227 |
| ATTAGAAC | 0.0827 |
| CTCCAAAA | -0.179 |
| GATGTTAA | 0.268 |
| ACAGGTAC | 0.423 |
| TAAGGAAA | 0.424 |
| GAGAAGGC | 0.258 |
| GGCCTAAA | 0.0327 |
| ACTTAAGG | 0.157 |
| GACTGGAA | -0.213 |
| CGGCACTC | -0.251 |
| TATCAATA | 0.134 |
| GTCCTAAA | 0.125 |
| TAACATCA | 0.25 |
| AACATGGA | 0.312 |
| TCAGGCGA | -0.0408 |
| AGGTCTTC | -0.0921 |
| GTGTAGAA | 0.364 |
| AAGGAACT | 0.416 |
| CCACGGTC | -0.385 |

| Sequence | PBM E-score |
| --- | --- |
| TAGCGGAA | -0.15 |
| AAGCATCC | -0.202 |
| AGAGTGGA | -0.0533 |
| GGTACACA | 0.271 |
| ATTACGCG | 0.377 |
| CGAGGCAG | -0.0696 |
| TGTTATAA | 0.35 |
| AAGTGCCA | 0.0649 |
| CACTGTGA | -0.103 |
| AGATACCT | -0.096 |
| GGCGTGAA | -0.0959 |
| GCTTACAA | 0.197 |
| GTGTACAC | 0.344 |
| CCAGGGTA | -0.153 |
| CGAAGGAC | -0.03 |
| ATGTTTAG | 0.279 |
| AGGAAACT | 0.421 |
| ATGAGGCG | -0.119 |
| AATGTTGT | 0.223 |
| GATGTGTA | 0.347 |
| CGGTACGA | -0.155 |
| CGGCACCA | -0.159 |
| AAATTGGA | -0.0378 |
| AGGTTTGG | -0.141 |
| CAGAGATG | 0.0978 |

| Sequence | PBM E-score |
| --- | --- |
| GCAGGTCC | -0.168 |
| CCGCGGGA | -0.23 |
| AGAGAGAG | -0.326 |
| AGGTAAAC | 0.302 |
| AAGGCTCA | 0.336 |
| CGGCAACC | -0.0847 |
| AGGCACTA | 0.484 |
| AGGAGGCA | 0.382 |
| CAGGTACC | 0.434 |
| CGCCTTAA | 0.323 |
| CCAGGCAC | 0.487 |
| AAGGTAAT | 0.34 |
| ATATTGGA | 0.0164 |
| ACAGGTTA | 0.155 |
| CGGTACAC | 0.00913 |
| AAAGGCTG | 0.0993 |
| ATCTTAAG | -0.14 |
| AGCACAAG | 0.0406 |
| AAGACGGC | -0.265 |
| CAGTGTAC | 0.0758 |
| CTAGGAAG | -0.108 |
| AAACGTGC | 0.118 |
| AAGTGCCC | -0.177 |
| GCGGGTCA | 0.0734 |
| ATACACTA | 0.124 |

| Sequence | PBM E-score |
| --- | --- |
| GTATGGAA | -0.156 |
| AAGGAAGA | -0.0092 |
| TAAACATA | 0.284 |
| GGCACGTA | 0.363 |
| CCATTACA | 0.337 |
| ACGGTACG | -0.0434 |
| ACCTACCA | 0.12 |
| AAGTCCGT | -0.0474 |
| ACAGCTGT | -0.0347 |
| GAAGTACC | 0.00084 |
| AGAGAGGA | -0.246 |
| TACGAACA | 0.18 |
| TACATGAA | 0.375 |
| AGGCACCA | 0.492 |
| ACCTGATA | 0.203 |
| ATGGAAAG | 0.0416 |
| TGAAGCCA | -0.0204 |
| GCGTGTAA | 0.431 |
| CCACAATA | -0.0891 |
| GCTATGTA | 0.341 |
| ACAGGCGT | 0.172 |
| AACTTTCC | 0.0113 |
| GAGCCCAA | -0.136 |

Source: the supplement of paper PMC3334620
